Reference: paper PMC13494018

B1: design_622_fcc41892-afde-4fb9-b6e8-b664fffd6a75_655_dldesign_0_cycle1_af2pred (protein)
chain: SMEAAAREAGKAEAEKVFAEAKAEGLGLGEAAKRIHDIFSKVSKFNPEFGAIARNAALAELQKLALAADA
B2: design_621_7e0052dc-ae49-49a0-b99f-9f3ee649cc2f_1483_dldesign_0_cycle1_af2pred (protein)
chain: AEAERLLAEARAAVAKGRAAGLAAAEAGLGAALEAARAMDAEARALAAAAEAAGHPEVAEEIRRAAGAAINEVLARASQVALAKAA
B3: design_622_fcc41892-afde-4fb9-b6e8-b664fffd6a75_786_dldesign_0_cycle1_af2pred (protein)
chain: DLLAEALRLAERAVEALREDPEEGRRLLEELAELGRRALAEKGDGLAVLLGLAARRALRLLEEDPEEARDFLERAVAFVRAQS
B4: design_622_fcc41892-afde-4fb9-b6e8-b664fffd6a75_1048_dldesign_0_cycle1_af2pred (protein)
chain: NPAVERARNVAEYAKQLIDFATANPAVPQALVDAAKAVLEAATKAAKEAEEDPSKAPEVLKRADEALAQANAISAQAAKAATAA
B5: design_622_fcc41892-afde-4fb9-b6e8-b664fffd6a75_667_dldesign_0_cycle1_af2pred (protein)
chain: SAEEAVRKGEELTREAIKLAEEAVKGTPEKAKKAVEEIVKKMAEAIKASPAYGLLIANQARAIYLEAGKEDEAKAVKEGYKKALELAA
B6: design_621_7e0052dc-ae49-49a0-b99f-9f3ee649cc2f_2237_dldesign_0_cycle1_af2pred (protein)
chain: MREEINRRMVELSGRINALFPYAQQDPEVNALLGKALGDLLEAHATPDPEEAAELVERAEEYVEAAEARAAALAA
B7: design_621_7e0052dc-ae49-49a0-b99f-9f3ee649cc2f_1640_dldesign_0_cycle1_af2pred (protein)
chain: GKKEEADKLVEEGNKLFEEAEALAKEGKVAEGSSKLIEGIKLYAEAAKLYREVDPAKADELYATAHAKSAKVNKLLLAAAR
B8: design_621_7e0052dc-ae49-49a0-b99f-9f3ee649cc2f_2346_dldesign_0_cycle1_af2pred (protein)
chain: AEVAEIAKKTAEEVKKLIEAGAPAEEAAAVLNAGIAAVIKAAKAAGPASAADLGKAMDIFKETAELIVAYERERAAEAA
B9: design_621_7e0052dc-ae49-49a0-b99f-9f3ee649cc2f_1508_dldesign_0_cycle1_af2pred (protein)
chain: AKEEEEEAKKKAESVKKMVEVAKALAEYAKKSTDPQVAKIAANAAIGLANNAIEVGKKYPEAEPYAKEAEKVKEEAKKVIEEK
B10: design_622_fcc41892-afde-4fb9-b6e8-b664fffd6a75_1090_dldesign_0_cycle1_af2pred (protein)
chain: AAALAEATAMQFVRQAKATTDPERKRALARGAALALQSVVSPEEAARKTAEMAEALGAPPEVIAAARALL
B11: design_622_fcc41892-afde-4fb9-b6e8-b664fffd6a75_788_dldesign_0_cycle1_af2pred (protein)
chain: SAAAEQLTLAAVRALSASAVAAEDPASSEQLFAVARDIADAASPETRARGLAIVDAARARAAARRAARAAAA
B12: design_622_fcc41892-afde-4fb9-b6e8-b664fffd6a75_877_dldesign_0_cycle1_af2pred (protein)
chain: SEEYRRRAEELERRAREAAEEARRAERAEELRRYAEELRRIANEAMRLAMEAAQAGGDPEVVVRAVEVAVEALRAAGEAYRRAEELE
B13: design_621_7e0052dc-ae49-49a0-b99f-9f3ee649cc2f_2068_dldesign_0_cycle1_af2pred (protein)
chain: DETLKKAKEALKKAAKAAKKIGDEEIAKKVEEALKLLTPESAELALAMAEALLASLKTADGKENAAKIATALRSGVANVAAA
B14: design_622_fcc41892-afde-4fb9-b6e8-b664fffd6a75_316_dldesign_0_cycle1_af2pred (protein)
chain: DALKVIEEYTKKALENIEDRELAALYLANMGVKVAQLVGDGSIGALAMKAAAEAYKSSVEEAKKIIKETAEKIKKIVE
B15: design_622_fcc41892-afde-4fb9-b6e8-b664fffd6a75_7_dldesign_0_cycle1_af2pred (protein)
chain: NEHLKEAAKHLEKAIEADAETALQLAQEALSHLLAALREASPEVRPLVEEAISHVTQALVYLSEGGETVEKGREELKKALEHAEKAAA
B16: design_622_fcc41892-afde-4fb9-b6e8-b664fffd6a75_365_dldesign_0_cycle1_af2pred (protein)
chain: AEAAKKNIEIAAKAGEAAVKNLKTMKPEDAKKLYEVVKDLAEYMKEQGKKAPEQAELAKEKAEKIEEEAKKALKEVEEKGKKA
B17: design_621_7e0052dc-ae49-49a0-b99f-9f3ee649cc2f_1898_dldesign_0_cycle1_af2pred (protein)
chain: ALAEAQRRAERLEREVEEAERRIEEHADDAERLEELAERLERLAHEALRLAATAPNEVAQRAVEIAERAARAAERARATAERLR
B18: design_622_fcc41892-afde-4fb9-b6e8-b664fffd6a75_1089_dldesign_0_cycle1_af2pred (protein)
chain: AATKEEAQKAMVEASEVATELLRKAGEAYKAGDEELAEELRRAANELMRAMVQAAKDPAKGLEAVKKAVERGKELLKRAEEALKKA
B19: design_622_fcc41892-afde-4fb9-b6e8-b664fffd6a75_1097_dldesign_0_cycle1_af2pred (protein)
chain: SASEVAIKGGTALVNGAARAGIERIRRAGGGEADVERVKKIAEEAKKKIKAAKADAAKIGAIASEAVEEIRKLTEEVEKKA
B20: design_622_fcc41892-afde-4fb9-b6e8-b664fffd6a75_572_dldesign_0_cycle1_af2pred (protein)
chain: EEELKKAVEEAKKEAKKAIETATQAIKLAQNYPALQAMAQAVKDAAKKALEKAEKGDLETAKRELQALKANLQMAQLLLESAQAG
B21: design_622_fcc41892-afde-4fb9-b6e8-b664fffd6a75_1349_dldesign_0_cycle1_af2pred (protein)
chain: AEASQALARRFIDATLAQMLAQIAAASAEEARRIAEAGLKAIEVAAQALPAEERAARVAEARERGAAAIAAKE
B22: design_622_fcc41892-afde-4fb9-b6e8-b664fffd6a75_281_dldesign_0_cycle1_af2pred (protein)
chain: MKEKEKKLVEEAEKLLKEAKALPATPEGAQQAVQYGQKAAELGKKIKEAGGTKEAAEKAYQYANEAFKIAAQLGAQAA
B23: design_622_fcc41892-afde-4fb9-b6e8-b664fffd6a75_148_dldesign_0_cycle1_af2pred (protein)
chain: GAAEEAAKVAAKGKALTDQAAAGDLETANALLGEALALLEEVARTGSPEAVAAAQAAVAALSKVVLAKAAA
B24: design_622_fcc41892-afde-4fb9-b6e8-b664fffd6a75_178_dldesign_0_cycle1_af2pred (protein)
chain: AAAAKAAAAAAAKAQTAEARALVEEAERLAETDPELAIEVARRAIALANRAALAAQRIGDAATAAEAMAVAERAAEVLTRAGRRARA
B25: design_621_7e0052dc-ae49-49a0-b99f-9f3ee649cc2f_1562_dldesign_0_cycle1_af2pred (protein)
chain: EEKKEEARERGEELVKEAEELAEKAAATSALAAMEAAEYALEVQQEIVELYSEAGDEEGLEEFSARVNKIVAYLQKAALEAQKAEA
B26: design_622_fcc41892-afde-4fb9-b6e8-b664fffd6a75_254_dldesign_0_cycle1_af2pred (protein)
chain: VDPEAQAKAEAEKMLEETKKAAEESPELAAETLNKGMAEMVKLAQANPEANEIYMKYGIEAAKKASEYIKELQEKRA
B27: design_621_7e0052dc-ae49-49a0-b99f-9f3ee649cc2f_1809_dldesign_0_cycle1_af2pred (protein)
chain: GAELVRRTIEASARTARRAVEEARERAKTPEEVEAAAESARRILQVAVDIGANYPEVAGEAEELAAEVGEEAERTLEEARKEY
B28: design_622_fcc41892-afde-4fb9-b6e8-b664fffd6a75_393_dldesign_0_cycle1_af2pred (protein)
chain: AAAEAAAKAAALKAKADAAAAKGEEYYAKGKEYAAKGDVEKASEYYLEAIKYYSEAAKYYAKVDPALADAAMKKAQEATKQMMALAK
B29: design_622_fcc41892-afde-4fb9-b6e8-b664fffd6a75_169_dldesign_0_cycle1_af2pred (protein)
chain: AQRETIKNGILAMMRALALALDDPEKREEMIEALAGIAAQLPKEEGVRVIKEAAKEVAAKYPEKAEEILEAGERAVELAKKLS
B30: design_622_fcc41892-afde-4fb9-b6e8-b664fffd6a75_1399_dldesign_0_cycle1_af2pred (protein)
chain: GAALAAAKGVAEQVKRVAEEAEAADPSLAPIMEEYKRRAEELLKKAQENASDEAKVNEYLAELVELLGEVARLRREALAA
B31: design_622_fcc41892-afde-4fb9-b6e8-b664fffd6a75_413_dldesign_0_cycle1_af2pred (protein)
chain: SEKEEASKKLKELEEEGNKAYEKGKAAAAAGDTGAAGAELVKIVKMSSEAYKLSKYIPEEGKKVSDELSAKAVELSKLLTA
B32: design_622_fcc41892-afde-4fb9-b6e8-b664fffd6a75_1277_dldesign_0_cycle1_af2pred (protein)
chain: SEEIIKKAEEIKEKAEKLLKEAAKLTPEQQKAAIKEMSKNLGELTELAKTASPEELKVINEAMNAAAKASVALAAKAA
B33: design_621_7e0052dc-ae49-49a0-b99f-9f3ee649cc2f_2499_dldesign_0_cycle1_af2pred (protein)
chain: AAAQQTFQNFLGYATLAAAYLATVDPAAAEELMALAAKARADPEKAKEYFAKAKELLTKHLDKLAAYSPEAGQAAQNAIDAANTLL
B34: design_622_fcc41892-afde-4fb9-b6e8-b664fffd6a75_256_dldesign_0_cycle1_af2pred (protein)
chain: SAAAVAAAAAAASARQASAALEEALATGTPEEVLRAAETALKMAEVLAWAGEQSPAAQAALDALRAKAEAARKAVAAA
B35: design_621_7e0052dc-ae49-49a0-b99f-9f3ee649cc2f_1985_dldesign_0_cycle1_af2pred (protein)
chain: MAEEAEKLKKEAEKEFEKLKAEAKKYAAANGAKGQLAYQAVVGTGRSALDSLEALADDPERAKKTVEQLLAVAKDLVKSAAA
B36: design_622_fcc41892-afde-4fb9-b6e8-b664fffd6a75_876_dldesign_0_cycle1_af2pred (protein)
chain: AEAERLRAGAESVLKMADVAYQAAKASAANPAAVAQAIASMTAAYKNAAELYREAGDEEKAKAALAKGDADVAAAKALAA
B37: design_621_7e0052dc-ae49-49a0-b99f-9f3ee649cc2f_2349_dldesign_0_cycle1_af2pred (protein)
chain: GEQALQIARAAYVSAKNLLKDAEATENLEDAEKLAELAEAMAKQALEVAKAAAAQSAEAVEYAKKAKEYAEEAKKLVEEKKKA
B38: design_621_7e0052dc-ae49-49a0-b99f-9f3ee649cc2f_1792_dldesign_0_cycle1_af2pred (protein)
chain: EEAARQALLEAVTKTAIDLIKKADEAAKTDPAQAELYAYQAASLIASVLHQDPEKGKEVLEIAKKSAFGELITKKTEEMLKKIDAA

What follows are binders tested against CD276, Q5ZPR3.
CD276, Q5ZPR3, sequence (Q5ZPR3 whole entry): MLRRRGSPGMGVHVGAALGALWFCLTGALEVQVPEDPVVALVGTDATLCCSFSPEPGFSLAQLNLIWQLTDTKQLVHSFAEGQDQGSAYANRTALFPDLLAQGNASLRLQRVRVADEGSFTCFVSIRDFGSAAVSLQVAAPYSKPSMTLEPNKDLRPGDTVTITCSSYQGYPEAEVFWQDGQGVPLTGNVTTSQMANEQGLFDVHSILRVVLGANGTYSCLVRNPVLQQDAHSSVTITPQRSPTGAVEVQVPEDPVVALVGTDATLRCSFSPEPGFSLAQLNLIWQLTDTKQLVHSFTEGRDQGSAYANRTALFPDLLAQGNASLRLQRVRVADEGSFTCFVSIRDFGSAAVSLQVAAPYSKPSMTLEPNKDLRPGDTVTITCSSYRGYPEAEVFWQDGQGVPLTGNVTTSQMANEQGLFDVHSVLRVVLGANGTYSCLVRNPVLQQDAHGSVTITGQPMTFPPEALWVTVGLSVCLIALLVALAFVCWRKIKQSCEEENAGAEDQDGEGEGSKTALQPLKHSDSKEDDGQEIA

Binding in a display sort, inactive:
B1 not found
B2 not found
B3 not found
B4 not found
B5 not found
B6 not found
B7 not found
B8 not found
B9 not found
B10 not found
B11 not found
B12 not found
B13 not found
B14 not found
B15 not found
B16 not found
B17 not found
B18 not found
B19 not found
B20 not found
B21 not found
B22 not found
B23 not found
B24 not found
B25 not found
B26 not found
B27 not found
B28 not found
B29 not found
B30 not found
B31 not found
B32 not found
B33 not found
B34 not found
B35 not found
B36 not found
B37 not found
B38 not found
